Screens deposited in PubChem BioAssay by National Center for Advancing Translational Sciences (NCATS).
KDM5B inhibitor – KDM5B demethylase inhibition | KDM5B demethylase, FDH-coupled NADH fluorescence (FDH is formaldehyde dehydrogenase) | Potency, µM (titrated, usually from 57.7 µM), most hits filed as inhibitors | 2.6% of 220,000 active | AID 1347165; active = well fitted inhibition curve with a large enough effect; also: 0% is about no effect; nearly all actives have a fitted effect of over 70% in size
Target sequence (Q9UGL1 whole entry, looked up): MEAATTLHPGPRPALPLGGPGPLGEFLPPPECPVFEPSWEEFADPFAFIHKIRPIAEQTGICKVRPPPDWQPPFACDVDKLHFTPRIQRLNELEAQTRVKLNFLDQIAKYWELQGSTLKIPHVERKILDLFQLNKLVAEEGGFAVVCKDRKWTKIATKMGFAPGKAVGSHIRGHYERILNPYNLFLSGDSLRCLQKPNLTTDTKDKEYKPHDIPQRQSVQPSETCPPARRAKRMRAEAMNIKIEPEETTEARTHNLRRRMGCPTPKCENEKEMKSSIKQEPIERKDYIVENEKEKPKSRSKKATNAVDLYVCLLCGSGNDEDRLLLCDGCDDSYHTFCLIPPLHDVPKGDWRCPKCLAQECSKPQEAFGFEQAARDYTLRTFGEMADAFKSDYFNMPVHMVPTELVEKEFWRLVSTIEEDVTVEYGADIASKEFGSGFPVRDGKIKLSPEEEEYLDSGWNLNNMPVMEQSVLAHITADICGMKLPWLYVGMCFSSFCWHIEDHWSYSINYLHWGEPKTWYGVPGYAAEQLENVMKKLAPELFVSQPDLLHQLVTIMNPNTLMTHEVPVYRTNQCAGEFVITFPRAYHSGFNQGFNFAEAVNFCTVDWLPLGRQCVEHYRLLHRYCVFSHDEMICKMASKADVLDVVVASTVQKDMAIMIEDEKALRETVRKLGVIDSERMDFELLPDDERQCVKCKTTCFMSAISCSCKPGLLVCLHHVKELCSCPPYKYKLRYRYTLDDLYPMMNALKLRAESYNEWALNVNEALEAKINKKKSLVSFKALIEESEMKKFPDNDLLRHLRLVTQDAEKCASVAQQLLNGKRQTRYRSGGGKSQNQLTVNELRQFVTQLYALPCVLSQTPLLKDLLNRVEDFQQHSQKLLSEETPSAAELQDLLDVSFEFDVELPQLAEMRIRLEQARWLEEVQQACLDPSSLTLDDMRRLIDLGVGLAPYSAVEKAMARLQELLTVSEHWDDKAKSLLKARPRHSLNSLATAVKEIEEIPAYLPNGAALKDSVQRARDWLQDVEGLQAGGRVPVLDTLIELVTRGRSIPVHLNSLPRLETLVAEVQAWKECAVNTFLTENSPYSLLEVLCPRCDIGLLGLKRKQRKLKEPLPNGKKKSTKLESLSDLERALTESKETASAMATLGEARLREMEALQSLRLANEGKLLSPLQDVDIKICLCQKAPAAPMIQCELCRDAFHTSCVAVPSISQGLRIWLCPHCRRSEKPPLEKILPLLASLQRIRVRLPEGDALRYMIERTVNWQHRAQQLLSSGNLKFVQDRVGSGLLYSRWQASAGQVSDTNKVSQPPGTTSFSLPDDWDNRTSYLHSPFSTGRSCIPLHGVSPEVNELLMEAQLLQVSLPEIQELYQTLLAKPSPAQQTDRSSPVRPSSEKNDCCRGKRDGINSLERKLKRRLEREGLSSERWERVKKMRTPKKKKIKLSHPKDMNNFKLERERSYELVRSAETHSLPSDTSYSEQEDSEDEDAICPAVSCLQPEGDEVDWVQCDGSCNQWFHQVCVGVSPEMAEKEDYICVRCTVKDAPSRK
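KDM5BΔAP (200 nM final) in 50 mM HEPES pH 7.5, 0.01% Tween-20 was preincubated 10 min at RT with compound over a concentration range. Substrate mix (H3K4me3 12.5 µM, α-KG 25 µM, Fe²⁺, ascorbate, NAD⁺, FDH) was added, and NADH fluorescence change over 30 min gave dose-response curves.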
* hit, by the source's call. This is one part of a sample in which hits are shown more often than they occur. Potency is read from the fitted curve at half-maximal effect.

Screening COCC(=O)N[C@H]1C[C@H]2C(=O)Nc3ccccc3C(=O)N2C1 returned KDM5B inhibitor inactive.
O=C(NC1CCc2ccccc21)C1Cc2ccccc2O1 (stereo not given) was read as KDM5B inhibitor inactive.
O=C(/C=C/c1ccccc1)Nc1ccc(OCCc2ccccc2)cc1 was read as KDM5B inhibitor inactive.
Cn1nc(CC(=O)NCc2ccccc2CN2CCCCC2)c2ccccc2c1=O was read as KDM5B inhibitor inactive.
Screening COc1ccc(-c2ccnc(N[C@H]3CO[C@H]4[C@@H]3OC[C@H]4OCC(N)=O)n2)cc1 returned KDM5B inhibitor 32µM*.
CSc1ccc(CNC(=O)CCc2conc2-c2cccc(C)c2)cc1 was read as KDM5B inhibitor inactive.
For COc1cccc(NC(=O)C2CCN(c3ccc4nnc(C(C)C)n4n3)CC2)c1 the results were KDM5B inhibitor inactive.
`COc1cccc(CN2CCCCCCNC(=O)CC2c2ccccc2)c1OC` (stereo not given) gave KDM5B inhibitor inactive.
For CCONC(=O)c1ccc2c(c1)NC(=O)CS2 the results were KDM5B inhibitor inactive.
c1cc2c3c(cccc3c1)/C(=N/OCC1CO1)C2 (stereo not given) was read as KDM5B inhibitor inactive.
For CCOc1ccccc1CN1CCN(c2ncnc3[nH]ccc23)CC1CCO (stereo not given) the results were KDM5B inhibitor inactive.
Screening CCOc1nc2ccccc2nc1C(C#N)C(=O)NCc1ccccc1 (stereo not given) returned KDM5B inhibitor inactive.
Cn1c(=O)[nH]c(=O)c2c1nc(N1CCN(Cc3ccc(Cl)cc3)CC1)n2Cc1ccccc1F was read as KDM5B inhibitor inactive.
Screening Cc1ccc(CNC(C)C23CC4CC(CC(C4)C2)C3)o1 (stereo not given) returned KDM5B inhibitor inactive.
Screening Cc1ccc(C)c(/C=C(/C#N)S(C)(=O)=O)c1 returned KDM5B inhibitor inactive.
`COc1ccc(NC2CCCN(CC(=O)Nc3ccc(C)cn3)C2)cc1` (stereo not given) gave KDM5B inhibitor 16µM*.
`O=C(NCc1cccs1)c1ccc(-c2ccccc2)cc1` gave KDM5B inhibitor inactive.
`Cc1ccc2c(C)c(CCC(=O)NC3CCN(C)CC3)c(=O)oc2c1` gave KDM5B inhibitor inactive.
For CCC(CO)NC(=O)Nc1sc(C)c(C)c1C#N (stereo not given) the results were KDM5B inhibitor inactive.
Screening COCCNC(=O)c1ccc(OC2CCN(CCc3ccccc3)CC2)c(Cl)c1 returned KDM5B inhibitor inactive.
CC(C)OC(=O)N1CCC(COc2cnc3c(ccn3CC(N)=O)c2)CC1 was read as KDM5B inhibitor 40µM*.
Screening N#Cc1ccc(C(=O)NC2CCSc3c(F)cccc32)cc1 (stereo not given) returned KDM5B inhibitor inactive.
O=C(COc1ccc(S(=O)(=O)NC2CCCC2)cc1)NCc1ccncc1 was read as KDM5B inhibitor inactive.
Screening Cc1cc(C(=O)NCc2ccc(CN3CCCC3)cc2)sc1C returned KDM5B inhibitor inactive.
Screening CC[C@@H]1[C@H](NC(=O)c2cccc(N3CCS(=O)(=O)CC3)c2)[C@@H]2CCO[C@H]12 returned KDM5B inhibitor 22µM*.
For COc1ccc(Cl)cc1-n1cc(-c2ccccc2)nc1SCC(=O)Nc1ccc(C)cc1 the results were KDM5B inhibitor inactive.
For Cn1ncc2c(C(=O)NCc3ccncc3)cc(-c3ccc(F)cc3)nc21 the results were KDM5B inhibitor 79µM*.
COc1ccc2nc3n(c2c1)[C@@H](CNC(=O)c1ccc(F)cc1)COC3 was read as KDM5B inhibitor 35µM*.
`O=C(C1CCC1)N1CCC2(CC1)CN(c1ccccc1)C2=O` gave KDM5B inhibitor inactive.
For CC(C)NC(=O)N1CCC(c2noc(-c3ccccc3)n2)C1 (stereo not given) the results were KDM5B inhibitor inactive.
Screening COc1ccc(C2CCCN2C(=O)CSc2nnnn2C2CCCC2)cc1 (stereo not given) returned KDM5B inhibitor inactive.
`CC(OC(=O)c1nn(-c2ccccc2)c(=O)c2ccccc12)C(=O)Nc1ccc(N2CCOCC2)cc1` (stereo not given) gave KDM5B inhibitor inactive.
Screening Cc1cccc(C)c1NC(=O)CN1C(=O)NC2(CCC(C(C)(C)C)CC2)C1=O (stereo not given) returned KDM5B inhibitor inactive.
Screening CCN(C(=O)c1ccc(F)cc1I)C1CC1 returned KDM5B inhibitor inactive.
`CN(Cc1ccccc1)Cc1nnc2cc(-c3nc(-c4ccccc4)no3)ccn12` gave KDM5B inhibitor 28µM*.
Screening O=C(NCc1ccnc2[nH]ccc12)c1cccnc1 returned KDM5B inhibitor inactive.
Cc1ccc(CC(=O)NCc2cccs2)cc1 was read as KDM5B inhibitor inactive.
COCCNC(=O)c1cc(-c2ccccc2OC(F)(F)F)cc2ncn(C)c12 was read as KDM5B inhibitor inactive.
For COc1cc(C#N)ccc1OC(C)c1ccccc1Cl (stereo not given) the results were KDM5B inhibitor inactive.
COc1ccc(C(=O)N[C@@H]2CCC[C@@H]2C(=O)NCCN2CCCCC2)cn1 was read as KDM5B inhibitor inactive.
`O=C(c1nnc(CNCc2cccc(F)c2)n1-c1cccnc1)N1CCC[C@@H]1C(c1ccccc1)c1ccccc1` gave KDM5B inhibitor inactive.
For c1ccc(-c2nnc3sc(Cn4cccn4)nn23)cc1 the results were KDM5B inhibitor inactive.
`COc1ccc2[nH]c3c(c2c1)CCN(C)C31CCN(C(=O)c2cn(C)cn2)CC1` gave KDM5B inhibitor 25µM*.
Screening CCOCC(=O)N[C@@H]1CN(c2ccncn2)C[C@H]1CN(C)C returned KDM5B inhibitor inactive.
N#Cc1cccc(-c2cn3c(n2)N(C(=O)c2cccc(F)c2)CCC3)c1 was read as KDM5B inhibitor 22µM*.
`O=C1Nc2ccc(-c3ccc4c(c3)OCO4)cc2C(=O)N2C[C@@H](NS(=O)(=O)c3ccc(F)cc3)C[C@@H]12` gave KDM5B inhibitor 32µM*.
Cc1cc2nc3n(c(=O)c2n1CC(=O)NC1CCC(C)CC1)CCCCC3 (stereo not given) was read as KDM5B inhibitor inactive.
CC(C)(C)c1ccc(C23OC(=O)C(C)(C)C2OC(=O)C3(C)C)cc1 (stereo not given) was read as KDM5B inhibitor inactive.
Screening O=C(CCN1c2ccccc2Sc2ccccc21)N1CCCC(c2nc(C3CCOCC3)no2)C1 (stereo not given) returned KDM5B inhibitor 25µM*.
Screening Cc1oc(-c2ccccc2)nc1CN1CCN(C(=O)c2ccco2)CC1 returned KDM5B inhibitor inactive.
N#CC1CCN(C(=O)C2CN(c3ccccc3)C(=O)N2)CC1 (stereo not given) was read as KDM5B inhibitor inactive.
O=C(NCc1ccc(N2CCCC2)cc1)C1CCCN(c2cnn(Cc3ccccc3)c(=O)c2)C1 (stereo not given) was read as KDM5B inhibitor inactive.
Screening O=C1CCN(S(=O)(=O)c2ccccc2)CCCN(C(=O)C2CCCCC2)CCN1 returned KDM5B inhibitor inactive.
For Cc1ccc(CC(=O)N2CCC(NS(=O)(=O)c3ccc(C)cc3)CC2)cc1 the results were KDM5B inhibitor inactive.
`Cc1ccc2[nH]cc(CCNC(=O)CCc3ccccc3)c2c1` gave KDM5B inhibitor inactive.
